Several values for one entry are separate records, joined by “and”; a condition that tells them apart may be missing. Equal values may be shown once. Results filed as inconclusive are left out. Activity calls are given as the source filed them. Unless noted, the call rests on the fitted dose curve; in most records, active means well fitted curve in the direction sought with a large enough effect; inconclusive means small, poorly fitted or top-dose-only effect, or another doubt; inactive means no such curve, though single readings can be large; an effect the other way counts as inactive or inconclusive.
Experiments:
[1] = Cell Viability - SH-SY5Y (AID 544); conditions: SH-SY5Y neuroblastoma cell viability; viability change, negative = cytotoxic: at 92.2 µM (top of the series);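 further: cells exposed to compound for 40 hours; 0% = DMSO alone and -100% = 100 µM tamoxifen; nearly all actives have a fitted effect of over 55% in size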
Summary of the method: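 Cytotoxicity is scored as a concentration-dependent fall in intracellular ATP in human SH-SY5Y cells treated 40 hr in complete culture medium. Potency is expressed as AC50 from a Hill equation fit.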

[2] = Cellular Toxicity (caspase-3) HUV-EC-C (AID 656);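 further: 0% = DMSO basal and 100% = 100 µM tamoxifen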
Summary of the method: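 Luminescent Caspase-Glo 3/7 readout after 16 h, 37 °C compound exposure of HUV-EC-C endothelial cells, 1000 per well, complete medium. AC50 derived by Hill fitting, with DMSO as baseline and 100 uM tamoxifen as full activation.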

[3] = Cellular Toxicity (caspase-3) SHSY5Y (AID 657)
Summary of the method: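 Luminescent Caspase-Glo 3/7 read-out, 1 hr room temperature, follows 16 hours of compound treatment of SH-SY5Y cells at 37 °C. Normalization: DMSO basal, 10 uM staurosporine as 100%; AC50 values from Hill-equation concentration-response fits.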

[4] = Cellular Toxicity (caspase-3) Mesangial (AID 660);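 further: combined caspase 3 and 7 activity read by Caspase-Glo luminescence; cells exposed to compound for 16 h before the caspase read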
Summary of the method: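 Concentration-response qHTS: compound-induced rise in caspase 3/7 luminescence in human mesangial cells after 16 h, normalized to DMSO and 100 uM tamoxifen controls.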

[5] = Cellular Toxicity (caspase-3) H-4-II-E (AID 663); conditions: Potency: caspase-3 activation;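 further: cells exposed to compound for 16 hr before readout; 0% = DMSO basal and 100% = 100 µM tamoxifen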
Summary of the method: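 Luminescence from caspase-cleaved aminoluciferin substrate, read 20 min after reagent addition, reports caspase 3/7 activation in rat H-4-II-E cells after 16 hr compound exposure. Normalized to DMSO (basal) and 100 uM tamoxifen (100%); AC50 from Hill fits.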

[6] = biological target: Cytochrome P450 3A4 (Homo sapiens) (UniProt P08684); assay: qHTS Assay for Inhibitors and Substrates of Cytochrome P450 3A4 (AID 884); further: on the % scale 0 is the no-effect control and ±100 the full control effect; nearly all actives have a fitted effect of over 50% in size
Summary of the method: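 20 nM human CYP3A4 with 25 uM Luciferin-PPXE (at KM) in 200 mM KPO4, preincubated 10 min with compound; NADPH regeneration started a 60 min RT reaction. Luciferin detected by luminescence, normalized to 57 uM ketoconazole as full inhibition.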

[7] = MultiTox-Fluor Cytotoxicity Assay - LYMP1-001 - Live Cells (AID 947);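 further: 0% = DMSO only and full inhibition = tetraoctylammonium bromide control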
[8] = Cell Viability - LYMP1-002 - Assay at 16 hr (AID 948);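 further: 0% = DMSO alone and full effect = 92 µM tetraoctylammonium bromide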
Summary of the method: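 ATP luminescence (CellTiter-Glo) was measured after 16 hr compound exposure at 37 C of 2500 lymphoblastoid LYMP1-002 cells per well. Concentration-response curves were fitted with the Hill equation to give AC50.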

[9] = MultiTox-Fluor Cytotoxicity Assay - LYMP1-002 - Live Cells (AID 955); further: on the % scale 0 is the no-effect control and ±100 the full control effect
Summary of the method: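 Cytotoxicity in the human lymphoblastoid line LYMP1-002 is measured as loss of live-cell protease activity after 16 h treatment in complete culture medium. AC50 is derived from Hill-equation fits of qHTS concentration-response data.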

[10] = Cell Viability - LYMP2-005 (AID 967);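 further: plate controls were DMSO only for no effect and 92 µM tetraoctylammonium bromide control for full effect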
Summary of the method: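 LYMP2-005 human lymphoblastoid cells (2500/well) were treated with compounds for 24 h at 37 C. Intracellular ATP was then measured by CellTiter-Glo luminescence after 30 min at room temperature. AC50 values came from Hill-equation fits of qHTS concentration-response data.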

[11] = Cell Viability - LYMP2-017 (AID 972); further: on the % scale 0 is the no-effect control and ±100 the full control effect; nearly all actives have a fitted effect of over 55% in size
Summary of the method: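 Steps: plate 2500 lymphoblastoid cells per well; incubate 5 hr at 37 C; add compound across a concentration series and incubate 24 hr at 37 C; add CellTiter-Glo and read luminescence after 30 min at room temperature; fit Hill curves for AC50.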

[12] = Cell Viability - LYMP2-023 (AID 975);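 further: cellular ATP measured by luciferase luminescence as viability proxy; plate controls were DMSO only for no effect and 92 µM tetraoctylammonium bromide control for full effect; nearly all actives have a fitted effect of over 55% in size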
Summary of the method: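 Concentration-dependent drop in intracellular ATP measures acute cytotoxicity in a human lymphoblastoid line treated for 24 hours in complete culture medium. AC50 values are taken from Hill-equation fits of qHTS data.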

[13] = Cell Viability - LYMP2-002 (AID 977);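 further: plate controls were DMSO only for no effect and 92 µM tetraoctylammonium bromide for full effect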
Summary of the method: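 Luminescent ATP readout (CellTiter-Glo, 30 min room temperature) after 24 h compound exposure at 37 C of a human lymphoblastoid line, 2500 cells/well. AC50 values derived by standard Hill fitting of qHTS concentration-response data.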

[14] = biological target: Tumor necrosis factor (Homo sapiens) (UniProt P01375); assay: qHTS assay to identify small molecules that stimulate Tumor Necrosis Factor-alpha (TNF-alpha) secretion (AID 651757; active means well fitted curve in the direction sought with a large enough effect in the signal ratio; the % refers to the signal ratio; further: 0% is about no effect)
Summary of the method: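 Secreted TNF-alpha from compound-treated THP-1 cells (17 hrs, 37 C) was quantified with a homogeneous time-resolved fluorescence antibody assay.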

[15] = qHTS assay for environmental chemicals that activate the Aryl hydrocarbon Receptor (AhR) signaling pathway (AID 651777); conditions: 1A2-DRE human hepatoma cells, luciferase, 24 h; activation: active compounds read high; further: % of control where 0% means no effect; nearly all actives have a fitted effect of over 15% in size
Summary of the method: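 Human hepatoma 1A2-DRE cells, stably carrying a dioxin response element and CYP1A2 promoter driving luciferase, were exposed to compounds for 24 hr at 37 C and 5% CO2. Luciferase signal was then read after 30 min One-Glo at room temperature.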

[16] = biological target: Nuclear receptor ROR-gamma (Homo sapiens) (UniProt P51449); assay: qHTS assay for small molecule antagonists of the retinoid-related orphan receptor gamma (ROR-gamma) signaling pathway (AID 651802);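 further: CHO cells with doxycycline-induced ROR-gamma expression; luciferase reporter luminescence driven by ROR response element; on the % scale 0 is the no-effect control and ±100 the full control effect; nearly all actives have a fitted effect of over 60% in size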
Summary of the method: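 Antagonism is scored as a fall in luminescence from a RORE-luciferase reporter in CHO cells expressing ROR under a TET-inducible promoter, measured 16hr after doxycycline induction in the presence of compound.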

[17] = biological target: Nuclear receptor subfamily 1 group I member 2 (Rattus norvegicus) (UniProt Q9R1A7); assay: qHTS assay for small molecule activators of the rat pregnane X receptor (rPXR) signaling pathway (AID 651751; call rule not given here; further: 0% is about no effect); conditions: rPXR reporter cells, luciferase (One-Glo), 24 h
[18] = Cell Viability - Mesenchymal (AID 546);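 further: cells exposed to compound for 40 hours before reading; 0% = DMSO only and -100% = 100 µM tamoxifen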
Summary of the method: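 Normal human renal glomerulus-derived kidney mesenchymal cells, 1000 per well in complete medium, were treated with compounds for 40 hr at 37 °C. Viability was read as intracellular ATP by CellTiter-Glo luminescence; AC50 values came from Hill-equation fits of qHTS concentration-response data.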

[19] = qHTS assay for small molecule disruptors of the mitochondrial membrane potential - 1 hr assay (AID 651754; calls by dose curve; further: on the % scale 0 is the no-effect control and ±100 the full control effect; nearly all actives have a fitted effect of over 35% in size)
Summary of the method: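 Steps: seed HepG2 cells and let attach overnight; pin-transfer compound or vehicle; incubate 1 hr at 37C; add Mito-MPS dye for 30 min; read two-channel fluorescence for monomer and aggregate forms.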

[20] = qHTS assay for small molecule disruptors of the mitochondrial membrane potential - 5 hr assay (AID 651755; calls by dose curve; further: on the % scale 0 is the no-effect control and ±100 the full control effect; nearly all actives have a fitted effect of over 40% in size)
Summary of the method: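 HepG2 cells, attached overnight at 37C, were exposed to compound or DMSO for 5 hr at 37C, 5% CO2. Mito-MPS dye was then added for 30 min, and fluorescence read at 490/535 nm (monomers) and 540/590 nm (aggregates).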

Sequence of Cytochrome P450 3A4 (Homo sapiens) (P08684 whole entry, looked up): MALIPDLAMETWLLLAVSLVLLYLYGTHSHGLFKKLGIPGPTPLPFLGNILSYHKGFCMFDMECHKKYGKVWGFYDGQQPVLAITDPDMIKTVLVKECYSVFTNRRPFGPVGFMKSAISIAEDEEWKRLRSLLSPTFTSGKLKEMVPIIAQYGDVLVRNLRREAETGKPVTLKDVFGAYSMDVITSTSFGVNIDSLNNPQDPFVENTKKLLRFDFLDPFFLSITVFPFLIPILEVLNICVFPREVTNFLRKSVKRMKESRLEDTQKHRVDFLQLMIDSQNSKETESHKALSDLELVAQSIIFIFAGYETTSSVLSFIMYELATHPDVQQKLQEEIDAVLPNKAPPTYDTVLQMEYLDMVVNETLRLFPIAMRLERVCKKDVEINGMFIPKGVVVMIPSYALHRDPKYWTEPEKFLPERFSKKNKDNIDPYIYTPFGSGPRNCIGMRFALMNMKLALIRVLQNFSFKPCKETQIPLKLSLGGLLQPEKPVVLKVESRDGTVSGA
Sequence of Nuclear receptor subfamily 1 group I member 2 (Rattus norvegicus) (Q9R1A7 whole entry, looked up): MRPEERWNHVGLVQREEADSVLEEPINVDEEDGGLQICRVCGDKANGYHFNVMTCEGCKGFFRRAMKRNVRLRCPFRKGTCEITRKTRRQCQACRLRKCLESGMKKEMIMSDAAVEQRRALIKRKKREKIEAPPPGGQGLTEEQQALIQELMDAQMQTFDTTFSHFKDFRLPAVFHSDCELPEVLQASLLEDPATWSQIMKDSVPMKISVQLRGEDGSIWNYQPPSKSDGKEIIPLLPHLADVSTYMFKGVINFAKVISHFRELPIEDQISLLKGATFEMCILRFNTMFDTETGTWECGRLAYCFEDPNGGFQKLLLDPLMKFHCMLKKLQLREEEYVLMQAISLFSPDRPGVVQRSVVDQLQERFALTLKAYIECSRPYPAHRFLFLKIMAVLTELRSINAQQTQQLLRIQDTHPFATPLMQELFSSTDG
Sequence of Nuclear receptor ROR-gamma (Homo sapiens) (P51449 whole entry, looked up): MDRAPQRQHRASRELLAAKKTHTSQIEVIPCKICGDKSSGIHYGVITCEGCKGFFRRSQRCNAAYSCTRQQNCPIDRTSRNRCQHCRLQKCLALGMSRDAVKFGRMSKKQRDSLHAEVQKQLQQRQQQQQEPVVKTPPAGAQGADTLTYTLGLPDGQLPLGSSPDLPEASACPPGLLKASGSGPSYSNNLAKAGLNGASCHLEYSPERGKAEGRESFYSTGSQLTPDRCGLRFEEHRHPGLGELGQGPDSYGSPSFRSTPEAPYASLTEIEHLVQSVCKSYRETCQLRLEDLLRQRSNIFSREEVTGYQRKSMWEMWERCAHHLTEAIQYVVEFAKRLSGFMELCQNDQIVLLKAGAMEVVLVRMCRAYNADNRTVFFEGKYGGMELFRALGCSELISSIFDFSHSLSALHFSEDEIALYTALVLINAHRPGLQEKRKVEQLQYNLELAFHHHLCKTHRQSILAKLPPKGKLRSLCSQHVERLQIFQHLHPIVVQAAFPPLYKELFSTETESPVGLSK
Sequence of Tumor necrosis factor (Homo sapiens) (P01375 whole entry, looked up): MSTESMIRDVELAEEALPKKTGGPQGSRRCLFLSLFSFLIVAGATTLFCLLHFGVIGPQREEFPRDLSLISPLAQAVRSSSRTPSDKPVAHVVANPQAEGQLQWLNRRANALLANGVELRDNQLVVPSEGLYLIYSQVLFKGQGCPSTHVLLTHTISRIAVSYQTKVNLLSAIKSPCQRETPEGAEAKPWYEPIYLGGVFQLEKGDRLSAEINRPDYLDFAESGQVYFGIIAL

CC12CC1(C)C(=O)N(c1cc(Cl)cc(Cl)c1)C2=O (stereo not drawn)
inactive: Potency [1] | outcome [2] | outcome [3] | outcome [4] | Potency [5] | Potency [6] | outcome [7] | outcome [8] | outcome [9] | Potency [10] | Potency [11] | Potency [12] | Potency [13] | outcome [14] | activation [15] -0.0704% and 1.05% | Potency [16] | max response [17] 12.6% and 11%

OCC(Cl)CCl (stereo not drawn)
inactive: Potency [1] | Potency [18] | outcome [2] | outcome [3] | outcome [4] | Potency [5] | Potency [6] | outcome [7] | outcome [8] | outcome [9] | Potency [10] | Potency [11] | Potency [12] | Potency [13] | Potency [19] | Potency [20] | outcome [14] | activation [15] 1.02% | Potency [16] | max response [17] 2.56%

CC(C)OS(C)(=O)=O
inactive: Potency [1] | Potency [18] | outcome [2] | outcome [3] | outcome [4] | Potency [5] | Potency [6] | outcome [7] | outcome [8] | outcome [9] | Potency [11] | Potency [12] | Potency [13] | Potency [19] | Potency [20] | outcome [14] | activation [15] 1.58% | max response [17] -0.369%

Cl/C=C\Cl
inactive: Potency [1] | Potency [18] | outcome [3] | outcome [4] | Potency [5] | Potency [6] | outcome [7] | outcome [8] | outcome [9] | Potency [10] | Potency [11] | Potency [12] | Potency [13] | Potency [19] | outcome [14] | activation [15] 0.819% | Potency [16] | max response [17] 3.59%

CCCN(CCC)c1c([N+](=O)[O-])cc(C(F)(F)F)cc1[N+](=O)[O-]
inactive: Potency [1] | Potency [18] | outcome [2] | outcome [3] | outcome [4] | Potency [5] | outcome [9] | Potency [10] | Potency [11] | Potency [12] | Potency [13] | Potency [19] | Potency [20] | outcome [14] | activation [15] 0.344% and 0.563% | Potency [16]

C=CCCC#N
inactive: Potency [1] | Potency [18] | outcome [3] | outcome [4] | Potency [5] | Potency [6] | outcome [7] | outcome [9] | Potency [11] | Potency [12] | Potency [13] | Potency [19] | Potency [20] | outcome [14] | Potency [16] | max response [17] -6.54%

ClC(Cl)(Cl)C(Cl)(Cl)Cl
inactive: Potency [1] | Potency [18] | outcome [2] | outcome [3] | outcome [4] | Potency [6] | outcome [7] | outcome [8] | outcome [9] | Potency [10] | Potency [12] | Potency [13] | Potency [19] | Potency [20] | outcome [14] | activation [15] 0.18% | Potency [16] | max response [17] 6.05%

— PubChem BioAssay (NCATS)
